Test results: PubChem BioAssay AID652126 (The Scripps Research Institute Molecular Screening Center, 2013)
About 3,700 (1%) of roughly 370,000 compounds were called active. The list comes from a sample in which actives are over-represented; it also holds similar structures and randomly drawn compounds. Unmarked numbers belong to inactive results.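 How the source made its calls: active means activation above the mean over all tested compounds plus 3 SD (cut at about 0.9% in these data); inactive means the rest.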

What follows are compounds tested on Nuclear hormone receptor DAF-12 (Strongyloides stercoralis) (assay: S. stercoralis DAF-12 nuclear receptor activators, primary screen, cell-based, luminescence, HEK293, GRIP1 co-expression, lit1-tk-luc (AID 652126;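 further: 0% = DMSO-only wells and 100% = 3 µM delta7-dafachronic acid wells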)). Conditions: HEK293 ssDAF-12/GRIP1 lit1-tk-luc reporter, at 6.8 µM, stronger effect = higher value, % of 3 µM dafachronic acid response.
COc1ccc(Cl)cc1NC(=O)C(C)N1CCc2ccccc21 (configuration not stated) was tested, and the activation was -1.48%.
With CCOc1ccc(Oc2c(Cl)cnn(-c3ccc(C)cc3)c2=O)cc1 the activation was -1.17%.
Compound O=C(CNC1CCCCC1)NCC1(c2ccccc2)CCCC1 has an activation of -1.46%.
In the case of COc1ccc(C)cc1S(=O)(=O)NC1CCCCC1, the activation is reported as -0.84%.
Cc1cc(NC(=O)CSCc2ccccc2C)no1 showed an activation of -1.6%.
With COC(=O)[C@@]12CCCCC=C1N(CCc1ccc(Cl)cc1)C(=O)[C@H]2CC(=O)NCc1ccc(OC)c(OC)c1 the activation was -1.91%.
Nn1c(SCC(=O)N2c3ccccc3Sc3ccccc32)nnc1-c1n[nH]c2c1CCC2 was tested, and the activation was -1.79%.
Work on O=C(NCc1cccs1)C1CCN(S(=O)(=O)c2ccccc2[N+](=O)[O-])CC1 yielded an activation of -1.16%.
Cc1cc(C(F)(F)F)c(C#N)c(SCC(=O)NC2CC2)n1 gave an activation of -1.36%.
C=CCN1C(=O)[C@@H](CC(=O)NCCCCc2ccccc2)[C@]2(C(=O)OCC)CCCCC/C=C/12 gave an activation of -1.06%.
Work on COC(=O)C12C=C3CC(c4ccccc4)=C3C(=O)N1Cc1[nH]c3ccccc3c1C2 (configuration not stated) yielded an activation of -1.07%.
CCC1C(=O)c2ccccc2N(C)C1=O (configuration not stated) gave an activation of -0.91%.
For COc1cc2ccccc2cc1C(=O)Nc1ccccc1C, the activation was 1.32% (active).
Cc1ccc(/C=C2\CCn3c2nc2cc(C(=O)O)ccc2c3=O)c(C)c1 was tested, and the activation was -1.16%.
O=C(CN1CCSCC1)N/N=C/c1ccc(F)cc1F was tested, and the activation was -1.01%.
Work on O=C(N1CCOCC1)N1CC[C@H]2[C@H](CCCN2Cc2ccc(F)cc2)C1 yielded an activation of -1.48%.
With O=C(c1cccc(C(F)(F)F)c1)N1CC[C@H]2[C@H](CCCN2Cc2cc(F)cc(F)c2)C1 the activation was -1.1%.
COc1ccc(-n2c(SCC(=O)NC3CCCC3)nnc2-c2ccncc2)cc1 gave an activation of -0.71%.
COc1ccccc1CCNC(=O)C1CCN(c2nc(C)cc(C)n2)CC1 gave an activation of -1.36%.
With C=CCOC/C=C/C#CCN(CC=C)Cc1ccc(OC)cc1OC the activation was -0.87%.
CCOC(=O)c1nn(-c2cccc(C)c2)cc1C(=O)c1ccccc1 showed an activation of -0.86%.
O=C(CNC(=O)c1ccccc1)OC(C(=O)Nc1cc([N+](=O)[O-])ccc1F)c1ccccc1 (configuration not stated) gave an activation of -2.1%.
O=C(C1CCN(S(=O)(=O)c2cnc[nH]2)CC1)N1CCN(Cc2ccc3c(c2)OCO3)CC1 was tested, and the activation was 1.02% (active).
Cc1ccc(-n2c(COc3ccccc3)nnc2SCC(=O)Nc2ccc3c(c2)OCCO3)cc1 gave an activation of -1.43%.
For Brc1ccc(-c2noc(-c3ccccc3)n2)o1, the activation was 1.12% (active).
Cc1nc2ccc(C(=O)N3CCSCC3)cc2s1 showed an activation of -1.17%.
For COc1ccnc(Oc2ccccc2)n1, the activation was -0.92%.
O=C(Nc1ccccc1[N+](=O)[O-])C1C(c2ccccc2)=C1c1ccccc1 was tested, and the activation was -1.13%.
With COc1ccc(C2CC(c3cccs3)=Nc3ccccc3S2)cc1OC (configuration not stated) the activation was 1.64% (active).
For O=C(Nc1cccc(Cl)c1)OC1CC2CC1[C@H]1CCCCN1[C@H]2Cc1ccccc1 (some centres not stated), the activation was -1.06%.
In the case of Cc1ccc(SCCSc2ncccn2)cc1, the activation is reported as 0.96% (active).
Work on COc1ccc(Nc2cc(=O)n(-c3ccccc3)c3c2c(=O)n(C)c(=O)n3C)cc1 yielded an activation of -0.93%.
With O=C(Nc1ccc2c(c1)OCCO2)C1c2ccccc2OCC(=O)N1Cc1ccccn1 (configuration not stated) the activation was -0.32%.
CCCCNC(=O)C[C@H]1C(=O)N(Cc2ccc(OC)cc2)C2=CCCC[C@@]21C(=O)OCC gave an activation of -0.84%.
For Cc1ccc(NC(=O)Cc2cccc(F)c2)c(S(=O)(=O)N2CCOCC2)c1, the activation was -0.55%.
Cc1cc(OC(=O)c2ccccc2Cl)ccc1N1C(=O)CCC1=O was tested, and the activation was -1.58%.
COc1ccc(C(=O)OCC(=O)NCC2CCCO2)cc1[N+](=O)[O-] (configuration not stated) showed an activation of -1.82%.
COc1ccc(/C=C/c2c(-c3cccc(C)c3)oc3ccc(-c4ccc5c(c4)OCO5)cc23)cc1 was tested, and the activation was -1.12%.
Work on CCOc1ccc2c(c1)C(c1ccc(C)cc1)=NNC(c1ccc(C)cc1)=N2 yielded an activation of -0.66%.
With COc1ccc(OC)c(S(=O)(=O)NCCC(C)C)c1 the activation was 1.47% (active).
With CCOc1ccc(N2CC(C(=O)N/N=C/c3sccc3C)CC2=O)cc1 (configuration not stated) the activation was -1.57%.
Compound COc1ccc(C(=O)CC(=O)c2ccc(C)cc2)c(O)c1 has an activation of -1.3%.
C[C@H]1CCC/C=C/C(=O)c2c(O)cc(O)cc2CC(=O)O1 was tested, and the activation was -1.77%.
For CCc1ccc2[nH]c(=O)c(Cc3ccccc3)c(O)c2c1, the activation was -1.02%.
With COc1ccc(NC(=O)CC2C(=O)OCC3CCCCN32)cc1Cl (configuration not stated) the activation was -1.7%.
In the case of CCC(=O)/C(=C(/O)c1ccccc1)c1nc2ccccc2[nH]1, the activation is reported as 0.91% (active).
O=C(Nc1cccc(Cl)c1)c1cncn1-c1ccc(F)cc1 gave an activation of -1.04%.
O=C(O/N=C(/c1ccccc1)c1ccncc1)c1ccccc1[N+](=O)[O-] showed an activation of -0.74%.
COc1ccc(Cn2cc(COC(=O)N(C)Cc3ccccc3)nn2)cc1 showed an activation of -1.12%.
In the case of COc1ccccc1NC(=O)c1cc(Cl)nnc1Cl, the activation is reported as -0.66%.
Compound CC(C)Cc1cc(C(=O)Nc2cc(Br)ccc2O)no1 has an activation of -1.29%.
In the case of Cc1ccc(C2=NN(C)c3nc4ccccc4n3C2)cc1, the activation is reported as 1.2% (active).
With c1ccc(Nc2nc(-c3ccncc3)cs2)nc1 the activation was 1.1% (active).
CCC(C)[C@@H](C(=O)OC)N(CCc1cn(Cc2ccccc2)nn1)S(=O)(=O)c1ccccc1Br (some centres not stated) gave an activation of -1.79%.
In the case of Clc1ccc(-c2cc(-c3ccccn3)on2)c(Cl)c1, the activation is reported as 1.28% (active).
O=C(c1ccncc1)N1CC[C@H]2[C@H](CCCN2Cc2ccc(F)cc2)C1 gave an activation of -0.89%.
Compound CCN(CC)c1nc(-c2ccccc2)cc(C(F)(F)F)c1C#N has an activation of -0.98%.
For O=C(NC1CCCCN(Cc2cccc(C(F)(F)F)c2)C1=O)c1ccccc1I (configuration not stated), the activation was -1.74%.
In the case of COc1ccc(C(=O)O/N=C(\N)c2ccccn2)cc1[N+](=O)[O-], the activation is reported as 1.15% (active).
Work on CCC1([N+](=O)[O-])COC(c2ccc(C(C)C)cc2)OC1 (configuration not stated) yielded an activation of -0.23%.
With CCOC(=O)[C@]12CCCCC/C=C\1N(Cc1ccc(OC)cc1)C(=O)[C@H]2CC(=O)NCc1ccc(C)o1 the activation was -1.69%.
For O=C(OC12CCCN(C1)/C(=C/c1cccnc1)C2)C1CCCC1 (configuration not stated), the activation was -1.43%.
Compound S=C1NC(c2ccccc2)=NCN1c1ccc(Br)cc1 has an activation of -0.91%.
O=C(C1CCN(S(=O)(=O)c2ccccc2)CC1)N1CCN(C2CCCCC2)CC1 showed an activation of -1.32%.
With Cc1ccc(NC(=O)Nc2cc(C)nn2-c2ccccc2)cc1 the activation was -0.89%.
For COc1ccc(C(=O)NC2=NCCS2)c(OC)c1, the activation was 1.63% (active).
For Cc1ccc(OCc2nnc(SC3CCc4ccccc4C3=O)n2C)cc1 (configuration not stated), the activation was -0.36%.
Compound O=C1Nc2ccccc2C1=NN=Cc1ccco1 has an activation of 0.04%.
CC(C)(O)C#Cc1ccc(C(=O)N2CCC(C(N)=O)(N3CCCCC3)CC2)cc1 was tested, and the activation was 1.03% (active).
With CCOC(=O)[C@]12CCCC=C1N(Cc1ccc(OC)cc1)C(=O)[C@@H]2CC(=O)N1CCOCC1 the activation was -0.73%.
In the case of CCOc1ccc(-n2c(SCC(=O)Nc3cc(C)c(NC(=O)c4ccccc4)cc3OC)nnc2-c2cccc(Cl)c2)cc1, the activation is reported as -1.5%.
Cc1ccc(S(=O)(=O)C(C#N)c2nc3ccccc3nc2N2CCCC2)cc1C (configuration not stated) showed an activation of -0.41%.
Cn1c(NCc2cccnc2)nc2cc(-c3ccc(F)cc3)sc2c1=O was tested, and the activation was -1.06%.
In the case of Cc1[nH]nc(-c2ccc(OCc3cnn(-c4ccccc4)c3)cc2O)c1Oc1ccc(Cl)cc1, the activation is reported as -0.99%.
In the case of Cc1ccc(NC(=O)Nc2cccc(C(F)(F)F)c2)nc1, the activation is reported as 4.62% (active).
Fc1ccc2nc(-c3ccccc3)nc(SCc3nnc(-c4ccccc4)o3)c2c1 was tested, and the activation was 1.48% (active).
With O=C(Nc1ccn(Cc2ccccc2)n1)c1n[nH]c([N+](=O)[O-])c1Cl the activation was 1.07% (active).
For CSc1ccc(C=Nn2c(-c3ccc(F)cc3)n[nH]c2=S)cc1, the activation was -1.67%.
O=C(CSc1nc2c(c(=O)[nH]1)CCCC2)N1CCCCC1 was tested, and the activation was -1.67%.
With O=C(O)c1ccc(N/N=C/c2cn(-c3ccccc3)nc2-c2cccs2)cc1 the activation was 1.45% (active).
Compound CCOC(=O)C1CCN(S(=O)(=O)c2ccc3c(c2)N(C(C)=O)CCO3)CC1 has an activation of -1.19%.
For COc1ccccc1C(=O)CSc1nnc(-c2ccccn2)n1-c1ccccc1, the activation was -1.43%.
In the case of COc1c(N2CCN(C(=S)Nc3ccccc3F)C(C)C2)c(F)cc2c(=O)c(C(=O)O)cn(C3CC3)c12 (configuration not stated), the activation is reported as -0.28%.
COc1ccc2c(C(C)c3ccc(N)cc3)cn(C)c2c1 (configuration not stated) gave an activation of -0.41%.
In the case of COc1ccc2c(c1)c(C(=O)N/N=C/c1cccs1)c(C)n2C, the activation is reported as 1.69% (active).
CC(C)(C)C1CCC(=NNC(=O)c2ccc(Br)o2)CC1 (configuration not stated) gave an activation of -0.04%.
For COC(=O)c1cccc(Cn2ccc3ccc(-c4ccc5ccn(C(=O)c6ccccc6C)c5c4)cc32)c1, the activation was 0.19%.
